CYP2C19 inh – inhibitors of human CYP2C19 | P33261 | CYP2C19 Supersomes, luciferin-H EGE luminescence, 30 min | inhibition, % at 5 µM | 21% of 96,000 active | AID 778;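 active = CYP2C19 inhibition above a set limit at 5 µM in the primary screen, cut at about 50% in these data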
CYP2C9 inh – blocks human cytochrome P450 2C9. P11712. CYP2C9 Supersomes, luciferin-H conversion, luminescence. inhibition, % at 5 µM. 20% of 96,000 active. AID 777;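 active = blocking of liver enzyme CYP2C9 beyond about 50% at 5 µM, limit read from the data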
Target sequence (P11712 whole entry, looked up): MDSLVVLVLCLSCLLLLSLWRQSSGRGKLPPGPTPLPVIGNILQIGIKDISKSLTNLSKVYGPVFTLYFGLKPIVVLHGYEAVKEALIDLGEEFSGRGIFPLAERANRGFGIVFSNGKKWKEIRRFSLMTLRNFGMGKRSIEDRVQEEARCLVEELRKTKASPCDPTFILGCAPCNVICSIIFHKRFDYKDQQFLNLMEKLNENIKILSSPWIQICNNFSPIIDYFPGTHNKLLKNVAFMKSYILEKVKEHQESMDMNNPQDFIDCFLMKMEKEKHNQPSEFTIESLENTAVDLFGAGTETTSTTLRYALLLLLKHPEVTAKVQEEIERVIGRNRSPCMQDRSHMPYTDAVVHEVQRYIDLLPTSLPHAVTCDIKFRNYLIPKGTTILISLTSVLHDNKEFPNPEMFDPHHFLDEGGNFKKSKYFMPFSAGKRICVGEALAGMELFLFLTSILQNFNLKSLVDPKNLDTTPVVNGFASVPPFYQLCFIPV
sEH act – soluble epoxide hydrolase (human) activation | purified human sEH enzymatic activity, activator screen | activation, % at 2 µM | 0.04% of 91,000 active | AID 717; in the data active = activation above about 37%
sEH inh – soluble epoxide hydrolase (human) inhibition; P34913; recombinant human sEH enzymatic activity assay; inhibition, % at 2 µM; 0.34% of 91,000 active; AID 707; in the data active = inhibition above about 80%
CYP2C19 act – cytochrome P450 2C19 (human) activation; P33261; recombinant CYP2C19, luciferin-H EGE luminescence; hits give high values; 0 = fully inhibited enzyme, 1 = untreated enzyme; activation factor at 5 µM; 96,000 tested, under 10 active; AID 1025;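 active = activation factor of at least 2 at 5 µM in the primary screen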
CYP2C9 act – increases human cytochrome P450 2C9 activity; P11712; recombinant CYP2C9, luciferin-H conversion, luminescence; hits give high values; factor 1 = untreated enzyme, 0 = blocked; activation factor at 5 µM; 1.4% of 96,000 active; AID 1024;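 active = activation factor of 2 or more for CYP2C9 at a 5 µM dose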
Numbers stand for hits; 0 = inactive; - = not tested or not shown. This is a sample that favours compounds with a hit; in the whole collection about 27% have one here.

SMILES	CYP2C19 inh	CYP2C9 inh	sEH act	sEH inh	CYP2C19 act	CYP2C9 act
CCC/S(CC1CC1(Cl)Cl)=N\S(=O)(=O)c1ccc(C)cc1 (stereo unspecified)	0	0	0	0	0	0
COc1ccc(Nc2nnc(C)c(=O)[nH]2)cc1	0	0	0	0	0	0
COc1ccccc1NC(=O)N(Cc1ccc2c(c1)OCO2)Cc1nc2ccccc2c(=O)[nH]1	0	0	0	0	0	0
COc1ccccc1C1(O)CCN(C(=O)c2cccs2)CC1	0	54	0	0	0	0
COc1ccc(Cl)cc1NC(=O)c1c(-c2ccccc2)noc1C	0	0	0	0	0	0
CN1CCN(C(=O)c2ccccc2-c2nc(-c3ccccc3)no2)CC1	0	71.0	0	0	0	0
CN(C)c1ccc(NC(=O)Cn2c(=O)n(Cc3ccccc3)c(=O)c3ccccc32)cc1	0	0	-	-	0	0
CC(C)C(NC(=O)C1CCCCC1)C(=O)NC1=NCCS1 (stereo unspecified)	0	0	0	0	0	0
COCCOC(=O)c1c(C)nc(SCC(=O)Nc2cccc3ccccc23)c(C#N)c1-c1ccco1	0	94	0	0	0	0
COc1ccc(Oc2c(C=O)c3ccccc3n2C)cc1	69	0	0	0	0	0
O=S(=O)(c1ccccc1)N(Cc1ccccc1)c1ccccn1	67	57	0	0	0	0
O=C(Cn1c(C(=O)NCC2CCCO2)cc2sccc21)c1ccccc1 (stereo unspecified)	0	51.1	0	0	0	0
CC(=O)NCc1ccc(C(=O)CSc2nnc(-c3ccncc3)n2Cc2ccccc2)o1	-	-	0	0	-	-
CCC(=O)Nc1nc2cc(OC)ccc2s1	0	0	0	0	0	0
Cc1ccccc1Cc1c(C)nc2c(C(=O)NCc3ccco3)cnn2c1C	56.2	86.6	0	0	0	0
CCCNC(=S)Nc1ccc(Oc2ccccc2)cc1	67.9	0	0	0	0	0
CN(C)/C=N/c1c(C#N)nnn1Cc1ccccc1	66.8	0	0	0	0	0
CCNc1nc(Oc2ccc(Cl)cc2Cl)cc(C(F)(F)F)n1	0	62.9	0	0	0	0
O=c1oc(-c2cccs2)nc2scc(-c3cccs3)c12	0	0	0	0	0	0
CSc1nc(-c2ccco2)nn1S(=O)(=O)c1ccccc1	83	0	0	0	0	2.1
CCCCCC(/C=N/Nc1ccc(S(=O)(=O)N2CCOCC2)cc1[N+](=O)[O-])=C\c1ccccc1	0	82.1	0	0	0	0
Cc1ccc(S(=O)(=O)N2CCN(C(=O)N(C)C)CC2)cc1C	55.6	0	0	0	0	0
O=c1nc(N2CCOCC2)ccn1-c1nc(-c2ccccc2)oc1-c1ccccc1	0	55	0	0	0	0
O=C(Nc1ccc(N2CCOCC2)c(Cl)c1)c1c(F)c(F)c(F)c(F)c1F	0	0	0	0	0	0
CN(CCC(=O)Nc1ccc2c(c1)OCO2)Cc1ccccc1	0	52	-	-	0	0
SMILES	CYP2C19 inh	CYP2C9 inh	sEH act	sEH inh	CYP2C19 act	CYP2C9 act
Cc1ccc(-c2csc(NC(=S)NC(=O)/C=C/c3ccco3)n2)cc1	0	0	0	0	0	0
CC1(C)Oc2cc(N)c([N+](=O)[O-])cc2O1	0	0	0	0	0	0
c1ccc(Cn2nnnc2-c2ccco2)cc1	0	0	0	0	0	0
CC(C)(C)n1ncc2c(=O)n(CC(=O)N3CCCc4ccccc43)cnc21	0	0	0	0	0	0
COc1ccc(OC)c2c(C)cc(N3CCN(C(=O)c4ccc(Cl)cc4)CC3)nc12	0	56	0	0	0	0
Cc1ccc(CN2CCN(CC(=O)NC(C)c3ccc4c(c3)OCCO4)C2=O)cc1 (stereo unspecified)	0	0	0	0	0	0
COc1ccc(Cn2nnnc2C(c2cccs2)N2CCSCC2)cc1 (stereo unspecified)	83	59	0	0	0	0
COc1ccc2cc(CN(CCCN3CCOCC3)Cc3nnnn3C3CCCC3)c(=O)[nH]c2c1	0	0	0	0	0	0
COCC(=O)Nc1nc2ccccc2s1	0	0	0	0	0	0
O=C(OCN1C(=O)c2ccccc2C1=O)c1ccco1	0	0	0	0	0	0
Cc1cc(NS(=O)(=O)c2ccccc2)c(C)c(Cl)c1O	99	0	-	-	0	2.8
CC(C)(C)OC(=O)N1CCC(C(=O)N[C@@H](Cc2ccccc2)C(=O)O)CC1	0	0	0	0	0	0
CCOc1ccc(NC2=NCCC(=O)N2Cc2cccs2)cc1	50	56	0	0	0	0
Nc1cc(=O)[nH]n1C1CCN(c2ccccc2)CC1	0	0	0	0	0	0
CN(C)c1ccc(NC(=O)Cn2cc3c(n2)CCCC3)cc1	92	0	-	-	0	0
C=CCOc1c(Br)cc(CNc2ccc(NC(=O)CCC)cc2)cc1OCC	53.9	70.9	0	0	0	0
O=c1c2ccccc2oc2nc3ccn(Cc4ccncc4)c(=O)c3cc12	0	59	0	0	0	0
Cc1ccc(-c2nc(CS(=O)(=O)CC(=O)N3CC(C)CC(C)C3)c(C)o2)cc1 (stereo unspecified)	0	71	-	-	0	0
COc1ccc(C(=O)NC2CCN(C(=S)Nc3cc(C)ccc3C)CC2)cc1	0	0	0	0	0	0
Cc1cccc(NC(=O)C2CCN(c3nccc(C)n3)CC2)c1	70.0	0	0	0	0	0
CCOc1ccc(N(CC(=O)NCC2CCCO2)S(=O)(=O)c2ccc(OC)c(OC)c2)cc1 (stereo unspecified)	-	-	0	0	-	-
CC1C(=O)CCCCCCCCCC2C1(N1CCOCC1)CS2(=O)=O (stereo unspecified)	-	-	0	0	-	-
CS(=O)(=O)Nc1ccccc1C(=O)N1CCN(c2ccccc2)CC1	71.0	0	0	0	0	0
O=C(NCc1cccnc1)C1CCCN(S(=O)(=O)c2ccc(Br)cc2)C1 (stereo unspecified)	63	0	0	0	0	0
CC1CC(C)CN(C(=O)CN2CCN(Cc3ccc(Cl)cc3)C2=O)C1 (stereo unspecified)	0	0	0	0	0	0
SMILES	CYP2C19 inh	CYP2C9 inh	sEH act	sEH inh	CYP2C19 act	CYP2C9 act
COC(=O)Cn1cnc2c(C#N)c3n(c2c1=O)CCCCC3	0	0	0	0	0	0
CCC(=O)c1cccc2c1N=CC1=C(CC(C)(C)CC1=O)N2	0	55	0	0	0	0
Cc1ccc(S(=O)(=O)Cc2ccc(C(=O)N3CCN(c4ccccn4)CC3)o2)cc1	0	69.6	0	0	0	0
CN(c1ccccc1C(=O)Nc1ccc(S(=O)(=O)N2CCCCC2)cc1)S(C)(=O)=O	0	0	0	0	0	0
CC1(C)CC(=O)N(c2ccccc2)C1(C)O (stereo unspecified)	0	0	0	0	0	0
O=C(CCCc1nc(-c2ccc(Cl)cc2)no1)N1CCOCC1	-	-	0	0	-	-
CCOc1ccc(C2CC(c3cccc(OC)c3OC)n3nnnc3N2)cc1Cl (stereo unspecified)	97.7	89.2	-	-	0	0
